The nature of test [1]: qHTS assay for small molecule agonists of the p53 signaling pathway (AID 651631; calls by dose curve; note: nearly all actives have a fitted effect of over 15% in size). The method in brief: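 Stably transfected HCT-116 cells (beta-lactamase behind p53 response elements) get compounds after a 5 h settling period; 16 h later at 37 °C, FRET substrate is loaded and fluorescence read after 2 h.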
Test [2] can be described thus: qHTS assay for small molecules that induce genotoxicity in human embryonic kidney cells expressing luciferase-tagged ATAD5 (AID 651632). Note: nearly all actives have a fitted effect of over 15% in size. The method in brief:
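Increased luciferase signal from ATAD5-tagged reporter cells indicates DNA-damage-driven ATAD5 induction. HEK293T cells are treated for 16 hr at 37C before detection with Amplite.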
Background: In qHTS, concentration-response curves come from the screen itself.

The nature of test [3]: qHTS assay for small molecule agonists of the p53 signaling pathway - cell viability (AID 651633; calls by dose curve;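 note: p53RE-bla HCT reporter cells with a stable beta-lactamase p53 reporter; nearly all actives have a fitted effect of over 30% in size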). The method in brief:
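p53RE-bla cells were treated with compound for 16 hours at 37 C. Cytotoxicity was then measured as CellTiter-Glo luminescence after 30 min at room temperature.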

Test [4] can be described thus: qHTS assay for small molecules that induce genotoxicity in human embryonic kidney cells expressing luciferase-tagged ATAD5 - cell viability (AID 651634; calls by dose curve; note: nearly all actives have a fitted effect of over 25% in size). The method in brief: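 Cytotoxicity counterscreen in HEK293T cells bearing an ATAD5-luciferase reporter: live-cell protease activity measured by CellTiter-Fluor fluorescence after 15.5 hr compound exposure.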
Test [5] in a line: qHTS assay for small molecule disruptors of the mitochondrial membrane potential - cell viability (AID 720634; calls by dose curve;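 note: human HepG2 liver cancer cells; nearly all actives have a fitted effect of over 20% in size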). The method in brief: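 After overnight attachment at 37 C, HepG2 cells received compound or DMSO vehicle for 1 hr. Viability is then taken from ATP-driven luminescence following a 30 min room-temperature CellTiter-Glo step.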
Test [6] is described as follows: qHTS assay for small molecule disruptors of the mitochondrial membrane potential (AID 720635). Note: potency is the fitted concentration of half-maximal effect. The method in brief:
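HepG2 cells exposed to compound 1 hr at 37C, then Mito-MPS dye 30 min. Ratio read of aggregate (540/590 nm) versus monomer (490/535 nm) fluorescence.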

A short description of test [7]: qHTS assay to test for compound auto fluorescence at 590 nm (red) in HepG2 cells (AID 720674). The gist of the method:
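Seeding: 2,000 HepG2 cells/well, MEM/10% FBS, overnight 37 C. Dosing: compound vs DMSO. Incubation: 1 hr, 37 C, 5% CO2. Read: fluorescence 540 ex/590 em, Rose Bengal sodium as red reference.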

The nature of test [8]: qHTS assay to test for compound auto fluorescence at 535 nm (green) in HepG2 cells (AID 720675).
A short description of test [9]: qHTS assay to test for compound auto fluorescence at 460 nm (blue) in HEK293 cells (AID 720678). The gist of the method: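 Blue-channel (Ex/Em 405/460 nm) intensity measured in HEK293 cultures after overnight compound exposure at 37C; signal expressed relative to triamterene. Cells plated 2,000 per well in 10% dialyzed FBS medium and allowed 4-5 hr to attach.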
Test [10] can be described thus: qHTS assay to test for compound auto fluorescence at 590 nm (red) in HEK293 cells (AID 720679). The method in brief:
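Red-channel autofluorescence (Ex/Em 540/590 nm; Rose Bengal sodium reference) was measured after overnight 37C, 5% CO2 exposure of attached HEK293 cells, 2,000 per well in medium with 10% dialyzed FBS.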

The nature of test [11]: qHTS assay to test for compound auto fluorescence at 535 nm (green) in HEK293 cells (AID 720680).
A short description of test [12]: qHTS assay to test for compound auto fluorescence at 460 nm (blue) in HEK293 cell free culture (AID 720681). The gist of the method:
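Compounds were added to cell-free DMEM with 10% FBS and fluorescence read directly. The blue channel used 405 nm excitation and 460 nm emission, with triamterene as the reference fluorophore.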

A short description of test [13]: qHTS assay to test for compound auto fluorescence at 535 nm (green) in HEK293 cell free culture (AID 720682). The gist of the method: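 Using fluorescein as calibrant, autofluorescence was quantified at 485/535 nm in cell-free DMEM containing 10% FBS after pintool addition of compound or vehicle.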
A short description of test [14]: qHTS assay to test for compound auto fluorescence at 590 nm (red) in HEK293 cell free culture (AID 720683). The method in brief:
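Cell-free wells of DMEM with 10% FBS received compound, and intrinsic fluorescence was read at excitation/emission 540/590 nm. Values expressed as equivalence to Rose Bengal sodium.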

Test [15] in a line: qHTS assay to test for compound auto fluorescence at 460 nm (blue) in HepG2 cell free culture (AID 720685). The gist of the method: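 Compound (23 nL) or DMSO pinned into cell-free MEM with 10% FBS; blue fluorescence read at 405/460 nm excitation/emission, expressed as auto-fluorescence equivalency to triamterene.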
The nature of test [16]: qHTS assay to test for compound auto fluorescence at 535 nm (green) in HepG2 cell free culture (AID 720686).
Test [17] can be described thus: qHTS assay to test for compound auto fluorescence at 460 nm (blue) in HepG2 cells (AID 720687). The method in brief:
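HepG2 cells in MEM with 10% FBS, attached overnight at 37 C, were exposed to compound or DMSO for 1 hr at 37 C, 5% CO2. Blue fluorescence was read at 405/460 nm, with triamterene as reference fluorophore.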

Test [18] concerns the target Glucocorticoid receptor (Homo sapiens) (UniProt P04150). Kind of test: qHTS assay to identify small molecule agonists of the glucocorticoid receptor (GR) signaling pathway (AID 720691; active = well fitted activation curve with a large enough effect in the signal ratio in the repeat runs, not every such curve was filed as active; the % refers to the signal ratio). The settings on record: GR-bla HeLa, beta-lactamase reporter ratio, 18 h; activation: at 62.4 µM (top of the series). The method in brief:
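Agonist mode in a HeLa line carrying a GRE-controlled beta-lactamase reporter. Compounds act for 18 h at 37 C before a 2 h room-temperature FRET substrate step and fluorescence reading.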

For test [19] the target is unchanged. The experiment in a line: qHTS assay to identify small molecule antagonists of the glucocorticoid receptor (GR) signaling pathway (AID 720692; active = well fitted inhibition curve with a large enough effect in the signal ratio in the repeat runs, not every such curve was filed as active; the % refers to the signal ratio). The gist of the method:
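Cells plated, rested 4 h at 37 C/5% CO2; compounds in DMSO pin-transferred; dexamethasone added to 5 nM final; 18 h at 37 C; B/G FRET substrate added, 2 h room temperature; fluorescence measured.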

The nature of test [20]: qHTS assay to test for compound auto fluorescence at 590 nm (red) in HepG2 cell free culture (AID 720684). The gist of the method: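 Compounds are added to culture medium (MEM, 10% FBS) lacking cells, then fluorescence is read at excitation 540 nm, emission 590 nm, with Rose Bengal sodium as the equivalency standard.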

Inconclusive results are not listed. Active and inactive are the calls of the source. Unless noted, calls come from the whole dose curve; as a rule, active = well fitted curve in the direction sought with a large enough effect in the repeat runs; inconclusive = weak or mixed curves; inactive = no such curve, though single readings can be large; an effect the other way counts as inactive or inconclusive. Positions of bridges follow the written chain, without caps; N, C: chain ends. Non-standard residues stand in square brackets, D forms with d. Residues, ends and D or L forms follow the SMILES beside them. *: point of attachment. X1 = CC[C@@H](C)[C@@H](N)C1=N[C@H](C(=O)*)CS1; d(aIle) = CC[C@H](C)[C@@H](N)C(=O)O; dOrn = NCCC[C@@H](N)C(=O)O

Glucocorticoid receptor (Homo sapiens), sequence (P04150 whole entry, looked up): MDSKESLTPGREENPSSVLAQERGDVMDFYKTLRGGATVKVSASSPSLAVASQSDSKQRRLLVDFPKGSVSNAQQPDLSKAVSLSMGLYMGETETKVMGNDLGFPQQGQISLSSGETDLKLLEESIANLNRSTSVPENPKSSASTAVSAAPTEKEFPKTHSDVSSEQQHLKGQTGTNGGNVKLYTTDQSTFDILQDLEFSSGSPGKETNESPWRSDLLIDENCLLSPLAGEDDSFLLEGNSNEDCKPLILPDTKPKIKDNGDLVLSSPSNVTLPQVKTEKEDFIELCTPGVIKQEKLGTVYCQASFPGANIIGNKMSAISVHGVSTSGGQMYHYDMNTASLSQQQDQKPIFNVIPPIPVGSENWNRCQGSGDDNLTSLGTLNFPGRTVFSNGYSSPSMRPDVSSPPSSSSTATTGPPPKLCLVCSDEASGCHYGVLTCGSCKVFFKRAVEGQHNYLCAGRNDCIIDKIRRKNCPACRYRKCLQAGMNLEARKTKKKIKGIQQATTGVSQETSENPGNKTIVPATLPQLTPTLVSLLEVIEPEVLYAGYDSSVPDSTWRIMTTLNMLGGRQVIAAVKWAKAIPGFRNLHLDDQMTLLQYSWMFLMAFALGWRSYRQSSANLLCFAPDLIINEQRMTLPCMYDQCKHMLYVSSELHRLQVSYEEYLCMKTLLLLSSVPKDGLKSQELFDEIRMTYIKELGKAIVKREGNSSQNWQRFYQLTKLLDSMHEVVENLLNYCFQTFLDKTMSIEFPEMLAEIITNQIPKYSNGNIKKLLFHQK

In the case of `CC(CNC(=O)c1cccnc1)NC(=O)c1cccnc1` (stereo unspecified), the Potency result in test [1], in test [2], in [3], in test [4], in [5] and in test [6] was “inactive” in each case. Besides, the Potency result in test [8], in [9], in test [12], in test [15], in test [16] and in [17] was “inactive” in each case. Moreover, the Potency result in test [18] is “inactive”. The call in test [7], in test [10], in test [11], in test [13] and in test [14] was inactive.

As for `CCOC(=O)COc1ccc2c(=O)cc(-c3ccccc3)oc2c1`, the Potency result in test [1], in [2], in [3], in test [4], in test [5] and in [8] was “inactive” in each case. Moreover, the Potency entry in [9], in test [12], in test [15], in [16], in test [17] and in test [18] was “inactive” each time. For the same compound, in test [19], the Potency entry is “inactive”. Besides, in test [6], the Potency is 7.5 µM (active). In addition, the compound was classed as inactive in test [7], in test [10], in test [11], in [13] and in [14].

For `CC1(C)S[C@@H]2[C@H](NC(=O)[C@@H](NC(=O)N3CCNC3=O)c3ccccc3)C(=O)N2[C@H]1C(=O)O`, the Potency result in test [1], in test [2], in test [3], in test [4], in test [5] and in [6] was “inactive” in each case. Also, the Potency result in [8], in test [9], in [12], in test [15], in [17] and in test [18] was “inactive” each time. Further, the Potency result in test [19] was “inactive”. Also, the compound was classed as inactive in test [7], in [10], in [11], in test [13], in test [14] and in [20].

`CC[C@H]1OC(=O)C[C@@H](O)[C@H](C)[C@@H](O[C@@H]2O[C@H](C)[C@@H](O)[C@H](N(C)C)[C@H]2O)[C@@H](CCN2C[C@H](C)C[C@H](C)C2)C[C@@H](C)C(=O)/C=C/C(C)=C/[C@@H]1CO[C@@H]1O[C@H](C)[C@@H](O)[C@@H](OC)[C@H]1OC`: the Potency entry in test [1], in [2], in test [3], in [4], in [5] and in [6] was “inactive” throughout. In addition, the Potency result in [8], in test [9], in [12], in test [15], in [16] and in [17] was “inactive” throughout. The Potency result in [18] was “inactive”. The compound was classed as inactive in test [7], in [10], in test [11], in test [14] and in test [20].

Turning to `c1ccc(-n2cnnn2)cc1`, the Potency result in [1], in test [2], in [3], in test [4], in test [5] and in [6] was “inactive” in each case. In addition, the Potency result in test [8], in test [9], in test [12], in test [15], in [17] and in test [18] was “inactive” each time. Besides, the Potency entry in test [19] is “inactive”. Further, the result in test [7], in test [10], in [11], in test [13], in test [14] and in [20] was inactive.

In the case of `Cc1ccc(Cl)c(N)c1Cl`, the Potency entry in [1], in test [2], in test [3], in test [4], in test [5] and in [6] was “inactive” throughout. Moreover, the Potency entry in [8], in test [9], in [12], in [15] and in [17] was “inactive” in each case. For the same compound, the compound was classed as inactive in test [7], in [10], in test [11], in [13] and in [14].

`CC[C@@H](C)[C@@H](N)C1=N[C@H](C(=O)N[C@@H](CC(C)C)C(=O)N[C@@H](CCC(=O)O)C(=O)N[C@@H](C(=O)N[C@@H]2CCCCNC(=O)[C@@H](CC(N)=O)NC(=O)[C@@H](CC(=O)O)NC(=O)[C@@H](Cc3cnc[nH]3)NC(=O)[C@@H](Cc3ccccc3)NC(=O)[C@@H]([C@H](C)CC)NC(=O)[C@@H](CCCN)NC2=O)[C@@H](C)CC)CS1` (X1-LE[d(aIle)][dK][dOrn][dI][dF][dH][dD][dN]; lactam 4-C): the Potency result in test [1], in test [2], in test [3], in test [4], in test [5] and in test [6] was “inactive” throughout. Also, the Potency result in test [8], in test [9], in [12], in test [15], in [16] and in test [17] was “inactive” in each case. Besides, the compound was called inactive in [7], in test [10], in [11], in [14] and in [20].
